Data published in PubChem BioAssay.
Activity calls are given as the source filed them.

Columns and labels:
[1] = target: Albumin (Bos taurus) (UniProt P02769); test: compounds binding labelled BSA control protein – biochemical, small-molecule microarray, Alexa647 label, 635/667 nm fluorescence, artefact control for SMM control protein annotation, profiling panel (AID 1118); conditions: BSA-A647 binding, fluorescence 635 nm, higher = more signal;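 also: score merges 667 nm emission intensity and signal-to-noise per printed compound spot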
[2] = probe aXIP binding to arrayed compounds – biochemical, NeuroSMM set, 635/667 nm fluorescence, primary screen (AID 1119); conditions: small-molecule microarray, higher = more signal, called active from +8 up or from −8 down;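 also: probe is the protein aXip251-270 applied at 1 µg/mL to compound-printed slides; binding of probe to printed compounds measured as 667 nm fluorescence plus signal to noise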
[3] = probe aNOTCH3 binding on compound microarray – biochemical, small-molecule microarray, 635/667 nm fluorescence, primary screen (AID 1120); conditions: higher = more signal;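 also: probe is a biotin-tagged antibody raised against NOTCH3 rather than NOTCH3 protein; score merges spot fluorescence near 667 nm with spot signal to noise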
[4] = probe aNOTCH2 binding on compound microarray – biochemical, small-molecule microarray, 635/667 nm fluorescence, primary screen (AID 1121); conditions: higher = more signal;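 also: score merges feature fluorescence read at 667 nm with its signal to noise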
[5] = target: Carbonic anhydrase 2 (Homo sapiens) (UniProt P00918); test: compounds binding carbonic anhydrase 2 – biochemical, small-molecule microarray, Alexa647-labelled CAII, profiling panel (AID 1122); conditions: CAII-A647 binding fluorescence, higher = more signal
[6] = COS7 lysate on small-molecule microarray, probe aHis, 635 nm (AID 1123); conditions: COS7 cell lysate, fluorescence, higher = more signal;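 also: z-score combines 667nm fluorescence intensity with signal-to-noise per printed compound spot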
[7] = probe aLAP1 signal on lysate-treated microarray – cell lysate, small-molecule microarray, COS7 lysate, primary screen (AID 1124); conditions: probe aLAP1, fluorescence, higher = more signal;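 also: lysate comes from COS7 cells expressing LAP1 and is applied at 0.3 µg/mL; score merges spot fluorescence near 667 nm with signal-to-noise over triplicate slides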
[8] = system: Sam68 (KHDRBS1); test: compounds binding KHDRBS1 protein – biochemical, small-molecule microarray, 635 nm fluorescence, primary screen (AID 1125); conditions: higher = more signal;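 also: score merges 667 nm channel intensity with signal to noise over triplicate slides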
[9] = system: Chordin-like protein 2 (CHRDL2); test: compounds binding chordin-like 2 – biochemical, small-molecule microarray, 635 nm fluorescence, primary screen (AID 1126); conditions: fluorescence 635 nm, higher = more signal;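 also: printed compound slides probed with Chrdl2 protein at 4 µg/mL for 1 h at 4 C; score merges 667 nm emission intensity with signal to noise over three replicate slides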
[10] = target: Concanavalin-A (Canavalia ensiformis) (UniProt P02866); test: compounds binding concanavalin A lectin – biochemical, small-molecule microarray, Alexa647 label, 635 nm, artefact control for SMM control protein annotation, primary screen (AID 1127); conditions: ConA-A647 binding fluorescence, higher = more signal;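 also: z combines 667 nm emission intensity with signal-to-noise across three replicate slides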
[11] = compounds binding Alexa647 anti-His antibody – biochemical, small-molecule microarray, 635 nm fluorescence, artefact control for SMM control protein annotation, primary screen (AID 1128); conditions: higher = more signal;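 also: score merges feature fluorescence with signal-to-noise for each printed compound spot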
[12] = system: Human papillomavirus type 1a E7 protein (residues 1-88); test: HPV1a E7 small-molecule binders, primary screen, biochemical, small-molecule microarray, residues 1-88, 635 nm (AID 1129); conditions: small-molecule microarray binding, fluorescence 635 nm; higher = more signal
[13] = target: Focal adhesion kinase 1 (Homo sapiens) (UniProt Q05397); test: PTK2 protein binding on printed compound slides – biochemical, small-molecule microarray, 635/667 nm fluorescence, BSA, DTT, primary screen (AID 1130); conditions: 635 nm fluorescence, higher = more signal;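 also: composite of spot emission at 667 nm and signal to noise over triplicate slides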
[14] = system: Fibrinogen (Alexa647-labelled); test: Alexa647-fibrinogen binding to printed small molecules – biochemical, small-molecule microarray, 635/667 nm fluorescence, artefact control for SMM control-protein annotation, profiling panel (AID 1131); conditions: fibrinogen-A647 binding fluorescence, higher = more signal;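 also: z-score merges 667 nm fluorescence with per-spot signal-to-noise over triplicate slides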
[15] = target: Follistatin (Homo sapiens) (UniProt P19883); test: FST protein binding to printed compounds – biochemical, small-molecule microarray, 635/667 nm fluorescence, primary screen (AID 1132); conditions: 635 nm fluorescence, higher = more signal
[16] = target: Fibroblast growth factor 2 (Homo sapiens) (UniProt P09038); test: basic fibroblast growth factor binding to printed compounds – biochemical, small-molecule microarray, 635/667 nm fluorescence, primary screen (AID 1133); conditions: FGF2, fluorescence 635/667, higher = more signal
[17] = JC-1 mitochondrial potential readout, lung cancer cells – cell-based, A549, JC-1 fluorescence, basal, 24 h, 100 nL, profiling panel (AID 1138); conditions: higher = more signal;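 also: A549 lung adenocarcinoma cells under basal conditions with no added stimulus; test concentration not given here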
[18] = system: Lefty1; test: Lefty1 protein binding to printed compounds – biochemical, small-molecule microarray, 635/667 nm fluorescence, primary screen (AID 1139); conditions: fluorescence 635/667, higher = more signal
[19] = system: wheat germ agglutinin (Triticum aestivum), Alexa647-labelled; test: Alexa647-WGA lectin binding to printed small molecules – biochemical, small-molecule microarray, 635/667 nm fluorescence, artefact control for SMM control-protein annotation, profiling panel (AID 1140); conditions: WGA-A647 binding, 635 nm fluorescence, higher = more signal;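 also: score merges 667 nm feature emission with signal to noise over triplicate slides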
[20] = target: Luciferin 4-monooxygenase (Photinus pyralis) (UniProt P08659); test: inhibition of purified Photinus pyralis luciferase – biochemical, luminescence, purified enzyme, 2006 set, primary screen (AID 1141); conditions: purified firefly luciferase, SteadyGlo luminescence, 30 min; higher = more signal, called active from +8 up or from −8 down;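 also: cell-free assay with purified firefly luciferase at 100 ng per well in PBS; test concentration not given here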
Luciferin 4-monooxygenase (Photinus pyralis), sequence (P08659 whole entry, looked up): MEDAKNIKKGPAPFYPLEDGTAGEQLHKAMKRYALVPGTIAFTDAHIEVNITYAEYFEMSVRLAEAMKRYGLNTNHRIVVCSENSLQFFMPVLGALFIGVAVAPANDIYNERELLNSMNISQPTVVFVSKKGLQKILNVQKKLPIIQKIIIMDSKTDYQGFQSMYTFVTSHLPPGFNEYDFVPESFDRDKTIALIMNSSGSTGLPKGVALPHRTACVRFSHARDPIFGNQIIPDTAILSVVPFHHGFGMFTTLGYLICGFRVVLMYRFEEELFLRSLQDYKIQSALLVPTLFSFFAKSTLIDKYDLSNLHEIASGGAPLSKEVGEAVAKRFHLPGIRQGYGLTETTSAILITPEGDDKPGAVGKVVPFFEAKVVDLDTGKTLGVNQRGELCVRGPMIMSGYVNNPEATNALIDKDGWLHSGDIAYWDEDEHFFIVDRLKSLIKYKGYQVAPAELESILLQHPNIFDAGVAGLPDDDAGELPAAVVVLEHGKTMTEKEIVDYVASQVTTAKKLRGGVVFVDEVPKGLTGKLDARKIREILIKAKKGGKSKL

Fibroblast growth factor 2 (Homo sapiens), sequence (P09038 whole entry, looked up): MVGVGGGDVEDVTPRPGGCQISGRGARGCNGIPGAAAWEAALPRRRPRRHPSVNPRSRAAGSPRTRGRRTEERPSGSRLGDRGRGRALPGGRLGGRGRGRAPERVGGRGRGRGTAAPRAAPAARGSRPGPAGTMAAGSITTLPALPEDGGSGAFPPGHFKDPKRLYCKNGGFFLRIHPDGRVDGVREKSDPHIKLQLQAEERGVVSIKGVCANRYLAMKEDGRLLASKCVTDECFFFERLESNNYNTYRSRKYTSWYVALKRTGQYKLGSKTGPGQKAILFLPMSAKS
Albumin (Bos taurus), sequence (P02769 whole entry, looked up): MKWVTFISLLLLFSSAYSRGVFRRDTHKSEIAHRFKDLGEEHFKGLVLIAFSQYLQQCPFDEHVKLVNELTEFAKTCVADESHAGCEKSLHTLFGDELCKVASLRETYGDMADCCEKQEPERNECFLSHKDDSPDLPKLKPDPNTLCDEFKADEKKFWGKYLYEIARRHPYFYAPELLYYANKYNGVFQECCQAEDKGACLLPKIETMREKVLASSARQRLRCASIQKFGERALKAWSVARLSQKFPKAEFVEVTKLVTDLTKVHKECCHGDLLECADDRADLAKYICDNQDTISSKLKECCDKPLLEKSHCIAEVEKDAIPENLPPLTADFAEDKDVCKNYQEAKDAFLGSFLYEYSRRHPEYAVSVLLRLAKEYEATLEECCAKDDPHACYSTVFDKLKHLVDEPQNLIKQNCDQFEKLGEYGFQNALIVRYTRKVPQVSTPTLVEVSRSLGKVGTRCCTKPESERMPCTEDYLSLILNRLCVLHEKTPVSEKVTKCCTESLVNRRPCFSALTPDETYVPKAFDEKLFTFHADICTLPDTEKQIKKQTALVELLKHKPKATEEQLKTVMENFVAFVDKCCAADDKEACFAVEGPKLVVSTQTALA
Concanavalin-A (Canavalia ensiformis), sequence (P02866 whole entry, looked up): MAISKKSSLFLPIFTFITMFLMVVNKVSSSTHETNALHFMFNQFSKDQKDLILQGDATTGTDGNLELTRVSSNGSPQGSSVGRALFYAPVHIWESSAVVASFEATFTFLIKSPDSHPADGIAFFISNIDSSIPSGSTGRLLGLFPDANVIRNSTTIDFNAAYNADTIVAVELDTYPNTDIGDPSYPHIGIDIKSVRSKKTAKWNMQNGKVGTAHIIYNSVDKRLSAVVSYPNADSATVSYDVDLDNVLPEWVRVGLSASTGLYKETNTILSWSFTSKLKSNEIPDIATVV
Focal adhesion kinase 1 (Homo sapiens), sequence (Q05397 whole entry, looked up): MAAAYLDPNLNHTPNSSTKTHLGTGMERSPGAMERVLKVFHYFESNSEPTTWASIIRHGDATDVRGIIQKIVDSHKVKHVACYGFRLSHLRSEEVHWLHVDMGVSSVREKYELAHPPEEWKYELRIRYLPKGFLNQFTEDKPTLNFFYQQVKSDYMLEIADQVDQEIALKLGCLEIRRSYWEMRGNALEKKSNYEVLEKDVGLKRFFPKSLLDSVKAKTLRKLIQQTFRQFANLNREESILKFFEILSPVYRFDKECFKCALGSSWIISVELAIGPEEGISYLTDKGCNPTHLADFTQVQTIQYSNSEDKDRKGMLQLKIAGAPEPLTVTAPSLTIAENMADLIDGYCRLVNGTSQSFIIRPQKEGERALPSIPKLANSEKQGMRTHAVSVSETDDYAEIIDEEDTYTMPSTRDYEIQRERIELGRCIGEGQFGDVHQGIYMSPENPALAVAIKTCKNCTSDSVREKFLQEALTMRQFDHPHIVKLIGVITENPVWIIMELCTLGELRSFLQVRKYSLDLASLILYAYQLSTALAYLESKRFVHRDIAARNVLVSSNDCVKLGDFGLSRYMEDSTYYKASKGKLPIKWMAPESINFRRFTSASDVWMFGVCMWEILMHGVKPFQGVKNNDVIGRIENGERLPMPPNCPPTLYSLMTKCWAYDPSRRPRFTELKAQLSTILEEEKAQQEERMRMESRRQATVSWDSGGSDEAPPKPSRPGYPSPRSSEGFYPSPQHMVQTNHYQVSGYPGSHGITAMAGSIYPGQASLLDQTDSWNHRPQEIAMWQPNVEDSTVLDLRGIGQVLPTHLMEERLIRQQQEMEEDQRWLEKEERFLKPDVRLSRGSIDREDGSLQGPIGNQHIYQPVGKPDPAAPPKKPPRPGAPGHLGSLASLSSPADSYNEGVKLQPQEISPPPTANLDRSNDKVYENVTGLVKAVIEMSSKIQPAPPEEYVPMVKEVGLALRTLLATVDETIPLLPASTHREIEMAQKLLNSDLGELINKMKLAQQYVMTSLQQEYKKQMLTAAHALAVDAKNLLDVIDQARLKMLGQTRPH
Follistatin (Homo sapiens), sequence (P19883 whole entry, looked up): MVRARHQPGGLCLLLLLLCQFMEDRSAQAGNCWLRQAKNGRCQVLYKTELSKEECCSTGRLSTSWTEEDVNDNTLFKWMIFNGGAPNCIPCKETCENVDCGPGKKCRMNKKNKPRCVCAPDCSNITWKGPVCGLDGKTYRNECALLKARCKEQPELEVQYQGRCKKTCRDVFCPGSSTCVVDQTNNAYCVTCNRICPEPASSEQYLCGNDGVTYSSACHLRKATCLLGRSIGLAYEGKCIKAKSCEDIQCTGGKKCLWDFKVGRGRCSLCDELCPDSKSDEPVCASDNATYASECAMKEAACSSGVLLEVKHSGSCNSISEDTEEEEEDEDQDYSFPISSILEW

Row | Compound | composite z-score [1] | composite Z-score [2] | composite z-score [3] | composite z-score [4] | composite z-score [5] | composite z-score [6] | composite z-score [7] | composite z-score [8] | composite z-score [9] | composite z-score [10] | composite z-score [11] | composite z-score [12] | composite z-score [13] | composite z-score [14] | composite z-score [15] | composite z-score [16] | z-score [17] | composite z-score [18] | composite z-score [19] | z-score [20]
1 | COC(=O)[C@@]1(Cc2ccc(OC)cc2)[C@H]2c3cc(C(=O)N(C)C)n(Cc4ccc(OC)c(OC)c4)c3C[C@H]2CN1C(=O)c1ccccc1 | 0.857 | -0.327 (inactive) | 0.391 | 0.218 | 0.587 | 3.17 | 0.457 | 1.29 | -0.885 | 0.96 | 1.26 | 1.25 | 0.96 | 0.844 | 0.745 | -0.3 | 0.327 | -0.257 | 0.951 | 1.72 (inactive)
2 | COCCOC(=O)N1C(=O)[C@@]2(c3cc(C#CCCO)ccc31)[C@H](c1ccc(O)cc1)N1[C@H](c3ccccc3)[C@H](c3ccccc3)OC(=O)[C@H]1[C@@H]2C(=O)N1CCCCCCC1 | 0.0837 | 1.11 (inactive) | 0.489 | 0.0931 | 0.431 | 0.666 | 0.642 | 1.3 | 0.755 | 1.1 | 2.4 | 1 | 0.855 | 0.771 | 1.43 | 1.6 | -0.183 | 1.21 | 1.06 | -0.179 (inactive)
3 | Cc1cc(C)c(C(O)C2C=CC3C(=O)NC(=O)C3N2Nc2ccccn2)c(C)c1 (stereo not given) | 0.63 | -0.0521 (inactive) | 0.148 | 0.139 | 0.422 | 1.09 | 0.751 | 0.785 | -0.907 | 0.049 | 0.735 | 1.03 | 0.471 | 0.925 | 1.11 | -0.719 | 0.513 | 0.0668 | 0.994 | -1.56 (inactive)
4 | COCC1C2CC[C@H]3C(OCc4ccc(F)cc4C(F)(F)F)OC[C@]4(C)[C@H]3C2=C(CN4C(=O)OC(C)(C)C)[C@H](C)C1COC (stereo not given in full) | 1.05 | 0.973 (inactive) | 0.202 | 0.214 | 0.698 | 3.39 | 0.63 | 1.2 | -1.12 | 1.13 | 0.976 | 1.18 | 0.475 | 0.764 | 0.342 | -0.593 | 1.52 | -0.348 | 1.14 | 0.248 (inactive)
5 | CC1(C)C(=O)C(c2ccccc2)=C2CN3C(=O)N(CCc4ccccc4)C(=O)C3(Cc3ccccc3)C=C21 (stereo not given) | 0.775 | 0.274 (inactive) | 0.351 | 0.121 | 0.644 | 1.16 | -0.0857 | 0.516 | -0.888 | 0.444 | 0.323 | 1.14 | 0.369 | 0.119 | 0.552 | -0.492 | 0.19 | -0.378 | 1.03 | 0.245 (inactive)
6 | COc1cc(NN2C(C(O)c3ccccc3)C=CC3C(=O)N(c4ccccc4)C(=O)C32)cc(OC)c1OC (stereo not given) | 0.923 | 0.153 (inactive) | 0.569 | -0.124 | 0.831 | 3.3 | 0.263 | 1.31 | -0.0912 | 0.919 | 1.67 | 1.28 | 0.707 | 0.967 | 0.952 | 0.444 | 1.42 | 0.879 | 1.39 | -2.13 (inactive)
7 | O=c1cccc(-c2cccc3ccccc23)o1 | 0.702 | 0.276 (inactive) | -0.0377 | 0.0135 | 0.475 | 0.458 | 0.871 | 0.11 | -0.671 | -0.511 | 0.874 | 1.2 | 1.35 | 0.708 | 0.26 | -0.32 | 0.316 | -0.789 | 0.8 | 1.52 (inactive)
8 | O=C1OCCC/C=C\[C@H]2OC34C=CCN(CCN5CCOCC5)C(=O)[C@H]3N(CCO)C(=O)[C@@H]4C12 (stereo not given in full) | 0.394 | 0.0421 (inactive) | -0.346 | -0.211 | 0.866 | -0.0995 | -0.0129 | -0.779 | -0.601 | -1.09 | 2.47 | -1.64 | -0.3 | -0.786 | -0.981 | -0.322 | -1.08 | -1.57 | -0.365 | 0.634 (inactive)
9 | O=C(NCC(O)CO)[C@]1(CCS(=O)(=O)c2ccccc2)N=C(c2ccc(OCCCO)cc2)O[C@@H]1c1ccccc1 (stereo not given in full) | 1.11 | -0.262 (inactive) | -0.095 | -0.0392 | 0.761 | 3.41 | 0.944 | 1.23 | -1.41 | 0.87 | 1.14 | 1.27 | 0.516 | 0.976 | 0.866 | -0.702 | 0.439 | -1.11 | 1.54 | 0.0334 (inactive)
10 | CN1C(=O)C2C=CC(C(O)c3ccc(Br)cc3)N(Nc3ccccc3)C2C1=O (stereo not given) | 0.768 | 0.304 (inactive) | 0.145 | 0.0498 | 0.678 | 0.991 | 0.204 | 0.168 | -0.723 | -0.597 | -0.233 | -0.426 | 0.1 | -0.23 | -1.12 | -1.22 | -0.101 | -1.33 | 0.387 | -1.11 (inactive)
11 | CN1C(=O)C2C=CC(C(O)C=Cc3ccc([N+](=O)[O-])cc3)N(N3CCCCC3)C2C1=O (stereo not given) | 0.933 | 0.693 (inactive) | 1.03 | 0.713 | 0.766 | 2.1 | 1.52 | 1.31 | 0.57 | 1.2 | 1.25 | 1.2 | 0.518 | 0.966 | 1.4 | 0.544 | 0.39 | 0.393 | 1.28 | -1.79 (inactive)
